# Calls of active or inactive are those of the source.
# Experiments:
# [1] = optical density shifts of acrAB sulA E. coli – strain DRC41, OD650, 48 h, E. coli filamentation inducer project, primary screen (AID 1152); settings: higher = more signal, called active from +8 up or from −8 down;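 further: E. coli MC1000 strain DRC41 lacking acrAB efflux pump and sulA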
# [2] = probe aLefty1 binding on compound microarray – biochemical, small-molecule microarray, 635/667 nm fluorescence, primary screen (AID 1153); settings: higher = more signal;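 further: score merges spot fluorescence with signal-to-noise ratio from the scanned slide images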
# [3] = plasmodial surface anion channel blockers, osmotic lysis – cell-based, P. falciparum Indochina, OD700, 1 h, primary screen (AID 1154); settings: P. falciparum Indochina infected RBC osmotic lysis, higher = more signal, called active from +8 up or from −8 down
# [4] = plasmodial surface anion channel blockers, osmotic lysis – cell-based, P. falciparum Indochina, OD700, 2 h, primary screen (AID 1155);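 further: lysis reports solute entry through the parasite surface anion channel PSAC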; settings: P. falciparum Indochina infected erythrocytes, higher = more signal, called active from +8 up or from −8 down
# [5] = changes in parasitized red cell lysis, either direction – P. falciparum Indochina, OD700, 3 h, PSAC antagonist project, primary screen (AID 1156); settings: P. falciparum-infected erythrocytes, osmotic lysis, higher = more signal, called active from +8 up or from −8 down
# [6] = plasmodial surface anion channel blockers, osmotic lysis – cell-based, P. falciparum Indochina, OD700, 18 h, primary screen (AID 1157); settings: P. falciparum Indochina infected erythrocytes, osmotic lysis OD700, 18 h; higher = more signal, called active from +8 up or from −8 down
# [7] = S6 kinase pathway phospho-S6 level changes – cell-based, A549, cytoblot, luminescence, serum-stimulated, primary screen (AID 1158); settings: 5 h, higher = more signal;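 further: serum-stimulated A549 lung adenocarcinoma cells; signal is phosphorylated S6 detected by cytoblot immunostaining with HRP secondary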
# [8] = target: NADPH oxidase 2 (Homo sapiens) (UniProt P04839); test: compounds shifting NOX2 Amplex Red fluorescence – cell-based, HEK293-NOX2, PMA-stimulated, NOX inhibitor project, primary screen (AID 1159); settings: 45 min, higher = more signal, called active from +8 up or from −8 down; further: test concentration not given here
# Sequence of NADPH oxidase 2 (Homo sapiens) (P04839 whole entry, looked up): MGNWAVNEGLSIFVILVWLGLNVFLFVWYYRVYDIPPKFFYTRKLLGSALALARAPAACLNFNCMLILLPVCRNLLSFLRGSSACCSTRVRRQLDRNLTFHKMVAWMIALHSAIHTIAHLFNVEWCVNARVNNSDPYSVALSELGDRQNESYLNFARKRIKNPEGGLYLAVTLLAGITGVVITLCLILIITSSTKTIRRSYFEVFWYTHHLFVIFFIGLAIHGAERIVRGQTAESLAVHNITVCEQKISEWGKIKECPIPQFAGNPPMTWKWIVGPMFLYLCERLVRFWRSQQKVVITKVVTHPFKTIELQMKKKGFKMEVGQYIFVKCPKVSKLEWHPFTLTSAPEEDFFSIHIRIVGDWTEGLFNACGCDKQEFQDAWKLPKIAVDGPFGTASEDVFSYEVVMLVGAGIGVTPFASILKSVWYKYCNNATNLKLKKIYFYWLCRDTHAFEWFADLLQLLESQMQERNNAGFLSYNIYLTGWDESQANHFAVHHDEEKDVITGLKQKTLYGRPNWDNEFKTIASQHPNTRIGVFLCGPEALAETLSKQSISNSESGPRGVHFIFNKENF
# [9] = target: NADPH oxidase 4 (Homo sapiens) (UniProt Q9NPH5); test: compounds shifting NOX4 Amplex Red fluorescence – cell-based, HEK293-NOX4, tetracycline-induced, NOX inhibitor project, primary screen (AID 1160); settings: HEK293-NOX4, Amplex Red H2O2 fluorescence, 45 min; higher = more signal, called active from +8 up or from −8 down
# Sequence of NADPH oxidase 4 (Homo sapiens) (Q9NPH5 whole entry, looked up): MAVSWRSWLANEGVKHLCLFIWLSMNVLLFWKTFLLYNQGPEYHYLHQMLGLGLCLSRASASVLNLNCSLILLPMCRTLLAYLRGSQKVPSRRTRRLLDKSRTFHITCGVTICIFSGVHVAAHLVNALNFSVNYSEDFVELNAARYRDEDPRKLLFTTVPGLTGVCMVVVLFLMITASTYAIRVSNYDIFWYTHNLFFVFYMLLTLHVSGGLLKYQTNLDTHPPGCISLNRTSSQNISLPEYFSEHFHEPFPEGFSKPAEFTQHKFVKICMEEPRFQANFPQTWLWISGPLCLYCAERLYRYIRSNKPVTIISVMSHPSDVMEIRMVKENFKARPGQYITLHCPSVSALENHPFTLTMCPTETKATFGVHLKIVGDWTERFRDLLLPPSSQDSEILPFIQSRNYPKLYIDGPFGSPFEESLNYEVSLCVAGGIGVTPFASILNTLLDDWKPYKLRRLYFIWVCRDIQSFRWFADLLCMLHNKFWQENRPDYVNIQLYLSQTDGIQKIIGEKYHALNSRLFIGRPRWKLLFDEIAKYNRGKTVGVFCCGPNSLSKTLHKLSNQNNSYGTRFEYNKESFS
# [10] = target: NADPH oxidase 5 (Homo sapiens) (UniProt Q96PH1); test: compounds shifting NOX5 Amplex Red fluorescence – cell-based, HEK293-NOX5, NOX inhibitor project, primary screen (AID 1161); settings: HEK293-NOX5, ionomycin, 45 min, higher = more signal
# Sequence of NADPH oxidase 5 (Homo sapiens) (Q96PH1 whole entry, looked up): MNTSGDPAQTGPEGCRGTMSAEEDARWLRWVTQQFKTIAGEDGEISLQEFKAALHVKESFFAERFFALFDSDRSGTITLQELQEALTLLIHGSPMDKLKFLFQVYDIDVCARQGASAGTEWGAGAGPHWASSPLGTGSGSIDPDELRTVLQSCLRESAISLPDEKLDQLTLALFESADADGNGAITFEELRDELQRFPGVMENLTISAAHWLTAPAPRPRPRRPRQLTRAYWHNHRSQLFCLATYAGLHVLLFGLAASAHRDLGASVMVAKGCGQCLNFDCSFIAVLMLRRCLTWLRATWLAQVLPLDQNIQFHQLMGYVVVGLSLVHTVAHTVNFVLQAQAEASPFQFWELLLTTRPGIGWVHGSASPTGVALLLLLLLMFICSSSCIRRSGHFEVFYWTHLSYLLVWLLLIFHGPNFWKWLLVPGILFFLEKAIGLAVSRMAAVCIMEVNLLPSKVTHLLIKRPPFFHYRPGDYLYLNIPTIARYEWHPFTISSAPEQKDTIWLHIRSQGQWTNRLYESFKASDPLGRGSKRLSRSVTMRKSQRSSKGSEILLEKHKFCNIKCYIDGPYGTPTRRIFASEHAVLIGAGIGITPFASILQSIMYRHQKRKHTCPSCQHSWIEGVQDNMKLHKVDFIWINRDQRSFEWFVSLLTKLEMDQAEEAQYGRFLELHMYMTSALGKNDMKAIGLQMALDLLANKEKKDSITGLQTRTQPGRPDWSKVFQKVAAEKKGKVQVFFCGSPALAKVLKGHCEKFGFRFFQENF
# [11] = compound effects on lung adenocarcinoma cell viability – A549, calcein-AM fluorescence, 48 h, basal, profiling panel (AID 1162); settings: higher = more signal; further: test concentration not given here
# [12] = compound effects on differentiated 3T3-L1 adipocyte viability – cell-based, 3T3-L1 adipocytes, calcein-AM fluorescence, 48 h, basal, profiling panel (AID 1163); settings: 3T3-L1 adipocytes viability, higher = more signal; further: test concentration not given here
# [13] = compound effects on hepatocellular carcinoma cell viability – HepG2, calcein-AM fluorescence, 48 h, basal, profiling panel (AID 1164); settings: higher = more signal; further: test concentration not given here
# [14] = compound effects on multiple myeloma cell viability – MM1S, calcein-AM fluorescence, 48 h, basal, profiling panel (AID 1165); settings: higher = more signal;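 further: viability of MM1S multiple myeloma cells under basal unstimulated conditions; test concentration not given here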
# [15] = calcein-AM signal in unstimulated myeloma cells – cell-based, calcein-AM fluorescence, 48 h, PK04 Diversity Set, profiling panel (AID 1166); settings: RPMI8226 myeloma viability, higher = more signal;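 further: cells grown under basal conditions without added stimulus; test concentration not given here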
# [16] = JC-1 mitochondrial signal, unstimulated HepG2 cells – cell-based, JC-1 fluorescence, 24 h, 100 nL compound, profiling panel (AID 1167); settings: HepG2 mitochondrial potential, higher = more signal; further: test concentration not given here
# [17] = JC-1 mitochondrial signal, unstimulated adipocytes – cell-based, JC-1 fluorescence, 3T3-L1 adipocytes, 24 h, 100 nL compound, profiling panel (AID 1168); settings: JC-1 mitochondrial fluorescence, higher = more signal, called active from +8 up or from −8 down; further: test concentration not given here
# [18] = JC-1 mitochondrial signal, unstimulated myeloma cells – cell-based, JC-1 fluorescence, RPMI8226, 24 h, 100 nL compound, profiling panel (AID 1169); settings: JC-1 mitochondrial potential fluorescence, higher = more signal; further: test concentration not given here
# [19] = JC-1 mitochondrial signal, unstimulated MM1S myeloma – cell-based, JC-1 fluorescence, 24 h, 100 nL compound, profiling panel (AID 1170); settings: MM1S mitochondrial potential, higher = more signal; further: test concentration not given here
# [20] = resazurin metabolic signal in A549 cells – cell-based, resazurin fluorescence, 24 h, PK04 Diversity Set, profiling panel (AID 1171); settings: A549 viability, higher = more signal, called active from +8 up or from −8 down; further: test concentration not given here
Structure (SMILES),z-score [1],composite z-score [2],z-score [3],z-score [4],z-score [5],z-score [6],z-score [7],z-score [8],z-score [9],z-score [10],z-score [11],z-score [12],z-score [13],z-score [14],z-score [15],z-score [16],z-score [17],z-score [18],z-score [19],z-score [20]
CN(C)CCCC[C@@H]1NC(=O)[C@@H]2C[C@H](C(=O)NCCCCCN)[C@H](c3ccc(O)cc3)N2C1=O,0.195 (inactive),-0.056,-0.327 (inactive),0.0694 (inactive),0.494 (inactive),-0.0676 (inactive),-0.431,-0.487 (inactive),-0.159 (inactive),0.701,0.635,0.177,-0.0772,0.189,-0.115,1.25,0.665 (inactive),-0.286,-0.592,-0.475 (inactive)
COc1ccc([Si](C)(C)[C@H]2[C@H](CC(=O)N(CCO)Cc3ccccc3)O[C@@]3(C(=O)N(Cc4cccc(N5C(=O)c6cccc7cccc5c67)c4)c4ccccc43)[C@@H]2C)cc1,1.33 (inactive),-0.0507,13.2 (active),0.787 (inactive),-0.924 (inactive),-0.34 (inactive),2.67,0.38 (inactive),0.39 (inactive),1.83,-0.191,0.996,-1.5,-0.883,-4.29,0.0381,2.83 (inactive),-1.06,-1.08,-2.32 (inactive)
CC(C)OC(=O)C1=CCC(c2cccc(Cl)c2)O1 (stereo not given),0.504 (inactive),-0.142,26 (active),6.53 (inactive),0.751 (inactive),0.296 (inactive),1.8,-3.89 (inactive),-2.1 (inactive),-4.96,-1.14,0.102,-0.582,-1.57,-1.58,-0.231,-0.076 (inactive),0.923,-1.99,1.09 (inactive)
C=CCC(OC(C)=O)[C@@H]1[C@@H](N(Cc2ccc(-c3ccccc3)cc2)C(=O)c2ccc(C)cc2)c2cc(OCCCO)ccc2N1C(=O)c1ccc2ccccc2n1 (stereo not given in full),2.95 (inactive),0.175,0.225 (inactive),-0.883 (inactive),-1.19 (inactive),-1.06 (inactive),1.56,-0.0121 (inactive),0.729 (inactive),1.92,3.36,0.389,1.85,-0.68,1.28,3.31,0.285 (inactive),0.0312,1.96,1.87 (inactive)
CC[C@@H]1C=C(C(=O)O)[C@H](c2ccc(C(C)C)cc2)N1S(=O)(=O)c1ccc(C)cc1,-0.646 (inactive),1.36,0.998 (inactive),0.845 (inactive),0.105 (inactive),0.709 (inactive),-0.334,0.685 (inactive),-0.418 (inactive),-0.0711,-0.658,-0.178,-0.391,-0.683,-0.251,-0.961,0.495 (inactive),-0.971,-0.574,-0.42 (inactive)
O=C1OCC=C[C@H]2OC34C=CCN(Cc5ccccc5)C(=O)[C@H]3N(CCCO)C(=O)[C@@H]4[C@@H]12 (stereo not given in full),2.57 (inactive),1.27,0.599 (inactive),-1 (inactive),1.01 (inactive),-1.05 (inactive),0.833,-0.548 (inactive),-1.29 (inactive),-1.17,-0.518,0.676,-1.28,0.772,0.0919,0.0708,-0.0748 (inactive),0.242,0.252,-0.196 (inactive)
O=C1C2C=CC(C(O)CCc3ccccc3)N(Nc3ccccc3)C2C(=O)N1c1ccccc1 (stereo not given),-1.7 (inactive),0.767,1.9 (inactive),1.32 (inactive),0.624 (inactive),1.42 (inactive),-1.06,-1.26 (inactive),-5.33 (inactive),-1.45,-1.22,-1.12,0.203,-0.46,0.198,-2.35,-0.727 (inactive),-0.278,-0.174,-0.424 (inactive)
Cn1c2c(c3ccccc31)C(=O)C1NC2C=CC1(C)C(=O)OCc1ccccc1 (stereo not given),-1.14 (inactive),0.125,0.395 (inactive),0.896 (inactive),0.808 (inactive),0.484 (inactive),-0.495,-0.343 (inactive),-1.52 (inactive),1.31,-0.618,-0.0704,0.583,-0.175,0.0208,0.603,-1.65 (inactive),-0.0327,0.426,-0.078 (inactive)
COCCOC(=O)N1C(=O)[C@@]2(c3ccccc31)[C@H](c1ccc(O)cc1)N1[C@H](c3ccccc3)[C@H](c3ccccc3)OC(=O)[C@H]1[C@@H]2C(N)=O,0.0672 (inactive),-0.379,2 (inactive),1.18 (inactive),1.34 (inactive),0.44 (inactive),-0.0639,-0.198 (inactive),-0.747 (inactive),-0.0275,0.357,0.502,1.75,0.936,0.395,-0.815,0.76 (inactive),0.296,-0.971,-0.83 (inactive)
